# Measurements as given in PubChem BioAssay (NCI).
# The panel holds about 83,000 compounds, 20% with a hit somewhere; the sample as a whole holds those more often.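 Method: cells in 96-well plates; compound added at one concentration; 48 h incubation; percent growth measured; values under 10 scored active.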 A number with no mark means an inactive call. Active and inactive are the calls of the source.
# Test system: EKVX NSCLC
# Assay: NCI-60 one-dose screen, 48 h (100 = growth as untreated, 0 = no growth, -100 = all killed)
# Conditions: 10 µM
# Procedure: Growth inhibition of the EKVX human Non-Small Cell Lung tumor cell line is measured as a screen for anti-cancer activity. Cells are grown in 96 well plates and exposed to the test compound for 48 hours. Compounds are tested at a single concentration, which is 10^-5 M for most compounds. The reported endpoint is percent growth (GI% or GIPRCNT), where numbers from 0 - 100% represent growth inhibition, and numbers from -100% - 0 represent cell death. For example, a value of 40 represents 60% growth inhibition. A value of 0 means no net growth occurred over the course of the experiment. A value of -40 indicates 40% of cells at the beginning of the experiment died by the end of the experiment. A value of -100 means all cells are dead at the end of the experiment.
# NCI-60 Human Tumor Cell Lines Screen was performed using the standard one-dose NCI protocol, which is described in more detail at https://dtp.cancer.gov/discovery_development/nci-60/default.htm.
# Compounds with GIPRCNT values below 10 were considered active. Activity score was based on GIPRCNT using the following formula: […]
# Score is 0 for GIPRCNT values of 100 or above, 50 for GIPRCNT values of 0, and 100 for GIPRCNT values of -100.
row,Compound,growth
1,N=C(N)c1ccc(-c2ccc(-c3ccc(Cl)cc3)s2)s1,-70.7% (active)
2,N#Cc1c2ncccc2c2nnc3cc(Cl)c(Cl)cc3n12,84.1%
3,Cc1ccc(C(=O)NN)cc1,97.1%
4,CCCC(=O)NNc1[nH]c(-c2cc(OC)c(OC)c(OC)c2)cc1C(=O)OCC,103%
5,C/C(=N\Nc1ccc(Cl)cn1)c1ccc2ccccc2n1,11.1%
6,COC(=O)c1ccc2[nH]c(O)c(C(=Nc3ccc(N(C)C(=O)CN4CCN(C)CC4)cc3)c3ccc([N+](=O)[O-])cc3)c2c1,88.1%
7,COC(=O)c1cc(O)c2cc3c(cc2c1-c1cc(OC)c(OC)c(OC)c1)OCO3,55.8%
8,COc1cc(-c2nn(-c3ccc(NC(=O)Nc4cc(C(F)(F)F)cc(C(F)(F)F)c4)cc3)cc2-c2ccncc2)ccc1Cl,-1.64% (active)
9,CCNc1nnc(COc2ccc(CNC(=O)CCCC/C=C/C(C)C)cc2OC)o1,96.7%
10,COc1cc(/C=C/C(=O)/C=C(/C=C/c2ccc(OC(C)=O)c(OC)c2)OB(F)F)ccc1OC(C)=O,76.1%
11,O=C(Nc1ccc(-n2cc(-c3ccncc3)c(-c3ccc(Cl)c(O)c3)n2)cc1)Nc1cc(C(F)(F)F)cc(C(F)(F)F)c1,15.9%
12,COc1cc(-c2cc3cnccc3c3nc(N)c4ccncc4c23)cc(OC)c1OC,55.3%
13,O=C1CSC(c2ccccc2Cl)N1c1nnc(-c2ccncc2)o1 (stereo not given),93.2%
14,Cc1c(O)c(N=Nc2ccc(C(=O)O)c(O)c2)c2ccccc2c1O,66.4%
15,COc1cc(-c2nc(/C=C3/C(=O)Nc4ccccc43)c3ccccn23)cc(OC)c1OC,102%
16,Brc1c(-c2ccncc2)nc2n1CCS2,110%
17,COc1ccc(Cn2cc3c(c2-c2ccccc2)CCc2cnoc2-3)cc1N,16.5%
18,CC(C)OC(=O)Nn1cnc2ccccc21,106%
19,FC(F)(F)c1cccc(-c2[nH]ncc2-c2nnnn2-c2ccccc2)c1,52.6%
20,CC(=O)Nc1nc(C)c(C(=O)N/N=C/N2CCOCC2)s1,122%

row,Compound,growth
1,CC(=O)N1N=C(c2ccc(Cl)cc2)CC1c1cn(-c2ccccc2)nc1-c1ccc([N+](=O)[O-])cc1 (stereo not given),98.8%
2,CCCCCSc1ccc2nc(NC(=O)OCC)sc2c1,30.3%
3,C/C=C(/C)C(=O)OC1C=C(CO)C(=O)C(OC(=O)/C(C)=C\C)C1C(C)C (stereo not given),-55.1% (active)
4,Cc1nc2ccccc2c(=O)n1-c1cccc(OCc2cn(-c3cccc(O)c3)nn2)c1,103%
5,Cc1ccc(C(=O)Nc2ccc(CN3CCN(C)CC3)c(C(F)(F)F)c2)cc1C#Cc1cnc(N)c2ccc(F)cc12,-92.2% (active)
6,CN1CCN(Cc2ccc(NC(=O)c3cncc(C#Cc4c(N)ncc5ccc(F)cc45)c3)cc2C(F)(F)F)CC1,50.7%
7,COc1ccc2c(c1)/C(=C1/S/C(=N/c3nnc(C)s3)NC1=O)C(=O)N2Cc1ccc(Br)cc1,31.8%
8,CC1(C)C(O)NC(Cl)=C(C#N)C1(C#N)C#N (stereo not given),102%
9,CCC(C)(C)c1ccc(OCCCCCCN2CCN(c3ccc(C)c(Cl)c3)CC2)cc1,83%
10,O=C(Cc1ccccc1[N+](=O)[O-])c1ccc2c(c1)OCO2,97.5%
11,Nc1ccc(S(=O)(=O)c2ccc(NO)cc2)cc1,90.5%
12,O=C1/C(=C/c2ccc(Cl)cc2)CCC/C1=C\c1ccc(Cl)cc1,89.2%
13,CCCCCCCCC/C(=N\NC(=O)c1ccncc1)c1ccc(O)c(O)c1O,34.5%
14,CCOc1ccc(/C=N/NC(=O)c2cccc3ccccc23)cc1OCC,99.1%
15,Cc1cc(CSc2ccc(Cl)cc2)ccc1N,85.8%
16,CCc1c(C)c2ccc(OCC(=O)N=Nc3c(O)[nH]c4ccccc34)c(C)c2oc1=O,88.9%
17,CCC(CCCN1C(=O)c2ccccc2C1=O)Nc1cc(OC)cc2c(C)ccnc12 (stereo not given),84.5%
18,CC(=O)N1CCN(CCNC(=O)n2cc(-c3ccncc3)c(-c3ccc(O)c(Cl)c3)n2)CC1,133%
19,COc1ccc(CN2C(=O)/C(=C\C(=O)c3ccc(OCCN4CCCCC4)cc3)c3ccccc32)cc1,87.6%
20,CCCC(CCC)Oc1ccc(CCCC2=C(O)c3ccccc3C(=O)C2=O)cc1,26.3%
